According to the supplement of paper PMC12024424:
Structures can show the parent of a compound that is named as a salt.

System: Staphylococcus aureus Sa2 (MRSA, cystic fibrosis isolate)
Assay: growth reduction vs untreated control (OD550); higher = stronger antibacterial activity
Conditions: 0.1 mM; 24 h
Protocol: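 Single-dose screen of the MedChem Express Drug Repurposing Library (0.1 mM, 1% DMSO) against planktonic MRSA S. aureus Sa2 (CF isolate) in TSB in 96-well plates, 37 °C aerobic, 24 h. Assays were run in triplicate and repeated twice.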

SMILES	growth reduction [%]
CNC(=O)c1ccc(Nc2ncc(C(F)(F)F)c(NCc3nccnc3N(C)S(C)(=O)=O)n2)cc1 [Defactinib]	96.2
COc1ccc2c(c1OCc1ccccc1)C[C@@H](C(=O)O)N(C(=O)C(c1ccccc1)c1ccccc1)C2 [Olodanrigan]	95.1
CC1=CC(=O)c2ccccc2C1=O [Menadione]	96.7
C=C[C@@H]1C[C@]1(NC(=O)[C@@H]1C[C@@H]2CN1C(=O)[C@H](C(C)(C)C)NC(=O)O[C@@H]1C[C@H]1CCCCCc1nc3ccc(OC)cc3nc1O2)C(=O)NS(=O)(=O)C1CC1 [Grazoprevir]	100
C=C[C@@H]1C[C@]1(NC(=O)[C@@H]1C[C@@H]2CN1C(=O)[C@H](C(C)(C)C)NC(=O)O[C@@H]1C[C@H]1CCCCCc1nc3ccc(OC)cc3nc1O2)C(=O)NS(=O)(=O)C1CC1 [Grazoprevir hydrate]	100
CC(C)=CCC/C(C)=C/CC/C(C)=C/CSc1ccccc1C(=O)O [Salirasib]	100
Cc1ccc(-n2[nH]c(C)c(N=Nc3cccc(-c4cccc(C(=O)O)c4)c3O)c2=O)cc1C [Eltrombopag (Olamine)]	95.9
CC/C(=C(\c1ccccc1)c1ccc(OCCN(C)C)cc1)c1ccccc1 [Tamoxifen]	100
Cc1cc(OCCCS(C)(=O)=O)cc(C)c1-c1cccc(COc2ccc3c(c2)OC[C@H]3CC(=O)O)c1 [Fasiglifam]	100
CCN(CC)CCNC(=O)c1c(C)[nH]c(/C=C2\C(=O)Nc3ccc(-c4csc(-c5ccccc5)n4)cc32)c1C [Amcasertib]	100
COc1cc(/C=C/c2ccc(O)cc2)cc(OC)c1 [Pterostilbene]	99.9
CCCCc1oc2ccc(NS(C)(=O)=O)cc2c1C(=O)c1ccc(OCCCN(CCCC)CCCC)cc1 [Dronedarone]	96.5
CCCCCc1ccc(C=CC(=O)Nc2ccccc2C(=O)O)cc1 [N-(p-amylcinnamoyl) Anthranilic Acid]	100
Cn1cnc([N+](=O)[O-])c1C[N+](C)(C)C/C=C/C(=O)Nc1cc2c(Nc3ccc(Cl)c(Br)c3)ncnc2cn1 [Tarloxotinib (bromide)]	99.6
O=C(O)c1cc(F)c2nc(N3[C@@H]4CC[C@H]3C[C@@H](OCc3c(-c5ccccc5OC(F)(F)F)noc3C3CC3)C4)sc2c1 [Tropifexor]	100
CCCCCCCOc1ccc(CCC(N)(CO)CO)cc1C(F)(F)F [Amiselimod (hydrochloride)]	100
CCCCN(CCCC)C(=O)CN1C[C@H](c2ccc3c(c2)OCO3)[C@@H](C(=O)O)[C@@H]1c1ccc(OC)cc1 [Atrasentan (hydrochloride)]	100
CS(=O)(=O)c1ccc([C@@H](O)[C@@H](CF)NC(=O)C(Cl)Cl)cc1 [Florfenicol]	100
Cc1cc(C)cc([C@@H]2CCCN2Cc2ccc(Oc3ccc(C(N)=O)cc3F)cc2)c1 [Aticaprant]	100
O=C(Nc1ccc(F)cc1)c1cnc(SCc2cc(OC(F)(F)F)ccc2B(O)O)nc1	100

SMILES	growth reduction [%]
CSc1ccc(C(=O)/C=C/c2cc(C)c(OC(C)(C)C(=O)O)c(C)c2)cc1 [Elafibranor]	91.6
CC1(C)CC[C@]2(C(=O)O)CC[C@]3(C)[C@H](C(=O)C=C4[C@@]5(C)C=C(C#N)C(=O)C(C)(C)[C@@H]5CC[C@]43C)[C@@H]2C1 [Bardoxolone]	100
O=C(Nc1ncc(SCCN2CCCC2)s1)[C@]1(c2ccc(S(=O)(=O)C3CC3)cc2)C[C@H]1C1CCCCC1 [Globalagliatin]	100
CCOc1cc(CC(=O)N[C@@H](CC(C)C)c2ccccc2N2CCCCC2)ccc1C(=O)O [Repaglinide]	96.9
CC1(C)CCC2=C(O1)c1ccccc1C(=O)C2=O [β-Lapachone]	100
CN1CCCN=C1/C=C/c1cccs1 [Pyrantel (pamoate)]	91.6
CC(C)(C(=O)NCC(F)(F)C(F)(F)F)C(=O)N[C@@H]1C(=O)Nc2ccccc2-c2ccccc21	100
O=c1oc2ccccc2c(O)c1Cc1c(O)c2ccccc2oc1=O [Dicoumarol]	100
COc1c(-c2ccc3cc(NS(C)(=O)=O)ccc3c2)cc(-n2ccc(=O)[nH]c2=O)cc1C(C)(C)C [Dasabuvir]	91.1
O/N=c1\cc(-c2cc3sccc3cn2)oc2ccc(CCCN3CCOCC3)cc12 [Foliglurax (monohydrochloride)]	100
NC(N)=NC(=O)c1nc(Cl)c(N2CCCCCC2)nc1N [5-(N,N-Hexamethylene)-amiloride]	100
O=C(NC1CCN(CCCCC2(C(=O)NCC(F)(F)F)c3ccccc3-c3ccccc32)CC1)c1ccccc1-c1ccc(C(F)(F)F)cc1 [Lomitapide]	100
Cc1ccc(Sc2ccccc2N2CCNCC2)c(C)c1 [Vortioxetine]	100
CCCCCOc1ccccc1/C(=C\SC)n1ccnc1 [Neticonazole (hydrochloride)]	100
COCCN1CCC(N(Cc2ccc(-c3ccc(C(F)(F)F)cc3)cc2)C(=O)Cn2c(SCc3cccc(F)c3F)cc(=O)c3ccccc32)CC1 [Rilapladib]	100
CCCCOc1nc(N)c2c(n1)N(Cc1cccc(CN3CCCC3)c1)CC(=O)N2 [Vesatolimod]	100
CC(C)COc1ccc(CNC(=O)N(Cc2ccc(F)cc2)C2CCN(C)CC2)cc1 [Pimavanserin]	100
COCc1c(C(C)C)nc(C(C)C)c(/C=C/[C@@H](O)C[C@@H](O)CC(=O)O)c1-c1ccc(F)cc1 [Cerivastatin (sodium)]	93.6
CC(C)(C)c1cc(-c2cc(-c3ccc(C(=O)O)cc3)ccc2OCCO)ccc1N1CCCC1 [Trifarotene]	100
C=CC(=O)Nc1cc(Nc2nccc(-c3cn(C4CC4)c4ccccc34)n2)c(OC)cc1N(C)CCN(C)C [Almonertinib]	100
